The text below walks through data of PubChem BioAssay (NCI).

Test systems include SR leukemia; RPMI-8226 leukemia; OVCAR-8 ovarian; OVCAR-5 ovarian; OVCAR-4 ovarian; SK-OV-3 ovarian; IGROV1 ovarian; OVCAR-3 ovarian; HS 578T breast; NCI/ADR-RES ovarian.
What all share (assay): NCI-60 one-dose screen, 48 h (100 = growth as untreated, 0 = no growth, -100 = all killed)
Conditions in all cases: 10 µM unless noted

Compounds without any hit were thinned out: in the full panel of roughly 83,000, 20% have a hit.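 The test compound was applied at a single concentration to cells in 96-well plates for 48 hours, and percent growth was recorded.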 A number with no mark means an inactive call. Active and inactive are the calls of the source. The calls were made as follows: active = growth percent below 10; inactive = the rest.

On to `C=C1SC(=Nc2c(C)cccc2C)N(c2nc(Cl)nc(Cl)n2)C12CCCCC2`, for which the growth with SR leukemia was 81.4%; in the experiment on RPMI-8226 leukemia, 99.8%; in the experiment on OVCAR-8 ovarian, 98.8%; with OVCAR-5 ovarian, 118%; with OVCAR-4 ovarian it was 101%; in the experiment with SK-OV-3 ovarian it was 99%. The growth was 97.4% in the experiment with IGROV1 ovarian, 101% with OVCAR-3 ovarian, 113% in the experiment with HS 578T breast and 105% in the experiment with NCI/ADR-RES ovarian.

Consider `CC(C)(N)CO[C@H]1C[C@H]2CC[C@@]1(C)C2(C)C`, for which the growth in the experiment with SR leukemia is 106%; in the experiment with RPMI-8226 leukemia, 108%; in the experiment on OVCAR-8 ovarian, 102%; in the experiment with OVCAR-5 ovarian, 95%; with OVCAR-4 ovarian, 104%; with SK-OV-3 ovarian, 112%. In addition, the growth with IGROV1 ovarian was 106%; in the experiment with OVCAR-3 ovarian, 93.6%; with HS 578T breast it was 81.9%; in the experiment on NCI/ADR-RES ovarian it was 103%.

Regarding `Cc1ccc(NCN2C(=O)c3ccccc3C2=O)c(C)n1`, the growth is 119% in the experiment on SR leukemia; 105% in the experiment on RPMI-8226 leukemia; 99.6% in the experiment with OVCAR-8 ovarian; 111% with OVCAR-5 ovarian; 119% with OVCAR-4 ovarian; 113% in the experiment on SK-OV-3 ovarian. The growth was 112% with IGROV1 ovarian, 130% with OVCAR-3 ovarian, 110% with HS 578T breast and 106% in the experiment with NCI/ADR-RES ovarian.

As to `N=C(N)c1nn(C2OC(CO)C(O)C2O)c2nc[nH]c(=O)c12` (stereo not given), the growth with SR leukemia was -22.7% (active); with RPMI-8226 leukemia, -19% (active); in the experiment with OVCAR-8 ovarian it was 7.8% (active); in the experiment with OVCAR-5 ovarian, 30.2%; in the experiment with OVCAR-4 ovarian it was -6.89% (active); in the experiment with SK-OV-3 ovarian, -15.7% (active). In addition, the growth was 21.8% with IGROV1 ovarian, -51.9% (active) in the experiment with OVCAR-3 ovarian, -19.4% (active) in the experiment with HS 578T breast and -10.4% (active) in the experiment with NCI/ADR-RES ovarian.

In the case of `CCC12OC(COc3ccccc3)CN1CCN2c1ccccc1` (stereo not given), the growth is 96.9% [100 µM] in the experiment on SR leukemia; 94.4% [100 µM] in the experiment on RPMI-8226 leukemia; 96.5% [100 µM] with OVCAR-8 ovarian; 98% [100 µM] in the experiment with OVCAR-5 ovarian; 95.5% [100 µM] with OVCAR-4 ovarian; 106% [100 µM] in the experiment on SK-OV-3 ovarian. Further, the growth was 93.4% [100 µM] with IGROV1 ovarian, 110% [100 µM] in the experiment on OVCAR-3 ovarian, 99.1% [100 µM] in the experiment with HS 578T breast and 100% [100 µM] in the experiment with NCI/ADR-RES ovarian.

For `O=C(CC(CC(=O)c1ccccc1)c1ccccn1)c1ccccc1`, the growth is 92.9% in the experiment with SR leukemia; 96.8% in the experiment on RPMI-8226 leukemia; 101% with OVCAR-8 ovarian; 105% with OVCAR-5 ovarian; 105% with OVCAR-4 ovarian; 104% in the experiment on SK-OV-3 ovarian. Besides, the growth is 96.8% in the experiment on IGROV1 ovarian, 106% with OVCAR-3 ovarian, 84.8% with HS 578T breast and 97.4% in the experiment with NCI/ADR-RES ovarian.

As to `COC(=O)c1ccccc1C(=O)c1c(C)cc(C)cc1C`, the growth is 79.6% with SR leukemia; 93.5% in the experiment on RPMI-8226 leukemia; 101% in the experiment with OVCAR-8 ovarian; 101% in the experiment with OVCAR-5 ovarian; 99.9% in the experiment on OVCAR-4 ovarian; 102% with SK-OV-3 ovarian. The growth is 98.5% in the experiment with IGROV1 ovarian, 103% in the experiment on OVCAR-3 ovarian, 100% in the experiment with HS 578T breast and 102% in the experiment on NCI/ADR-RES ovarian.

Consider `CCN(C(C)=O)c1ccc([N+](=O)[O-])cc1`, for which the growth was 97% with SR leukemia; 93.9% in the experiment on RPMI-8226 leukemia; 99.2% in the experiment with OVCAR-8 ovarian; 111% with OVCAR-5 ovarian; 113% with OVCAR-4 ovarian; 109% in the experiment on SK-OV-3 ovarian. Further, the growth is 107% with IGROV1 ovarian, 107% in the experiment on OVCAR-3 ovarian, 99.8% in the experiment on HS 578T breast and 102% with NCI/ADR-RES ovarian.

Regarding `C/C(O)=C(/C=N\C(=S)Nc1ccc(S(=O)(=O)Nc2nccs2)cc1)C(=O)Nc1ccccc1C`, the growth in the experiment on SR leukemia was 79.1%; in the experiment on RPMI-8226 leukemia, 86.3%; in the experiment with OVCAR-8 ovarian, 87.7%; in the experiment with OVCAR-5 ovarian, 103%; with OVCAR-4 ovarian, 98.7%; in the experiment with SK-OV-3 ovarian it was 100%. For the same molecule, the growth with IGROV1 ovarian was 106%; with OVCAR-3 ovarian it was 97%; in the experiment with HS 578T breast, 84.1%; with NCI/ADR-RES ovarian, 105%.

On to `NC(=O)N1CCOCC1`, for which the growth with SR leukemia is 89.8%; with RPMI-8226 leukemia, 94.8%; in the experiment with OVCAR-8 ovarian, 103%; in the experiment with OVCAR-5 ovarian it was 108%; in the experiment with OVCAR-4 ovarian, 103%; with SK-OV-3 ovarian it was 103%. The growth in the experiment on IGROV1 ovarian is 113%; in the experiment on OVCAR-3 ovarian, 103%; with HS 578T breast, 113%; in the experiment on NCI/ADR-RES ovarian, 113%.

`CS(=O)(=O)c1ccc(/C=C\C(=O)O)cc1`: the growth in the experiment with SR leukemia was 62.3%; in the experiment with RPMI-8226 leukemia it was 98.8%; with OVCAR-8 ovarian, 104%; in the experiment on OVCAR-5 ovarian, 105%; with OVCAR-4 ovarian, 98.2%; in the experiment with SK-OV-3 ovarian it was 106%. Also, the growth was 120% with IGROV1 ovarian, 102% in the experiment with OVCAR-3 ovarian, 81.7% with HS 578T breast and 104% in the experiment with NCI/ADR-RES ovarian.

In the case of `Nc1cc(N)ncn1`, the growth was 93.9% in the experiment with SR leukemia; 105% in the experiment with RPMI-8226 leukemia; 116% with OVCAR-8 ovarian; 96.5% in the experiment with OVCAR-5 ovarian; 99% in the experiment on OVCAR-4 ovarian; 125% in the experiment with SK-OV-3 ovarian. The growth in the experiment on IGROV1 ovarian was 101%; in the experiment on OVCAR-3 ovarian, 112%; in the experiment on HS 578T breast it was 96.2%; with NCI/ADR-RES ovarian it was 97.6%.

Turning to `CC1(C)OC2C(CO)OC(n3ccc(=O)[nH]c3=O)C2O1` (stereo not given), the growth is 99.7% with SR leukemia; 103% in the experiment on RPMI-8226 leukemia; 91.8% in the experiment on OVCAR-8 ovarian; 104% with OVCAR-5 ovarian; 115% in the experiment with OVCAR-4 ovarian; 99.3% with SK-OV-3 ovarian. Also, the growth with IGROV1 ovarian was 101%; in the experiment on OVCAR-3 ovarian, 107%; with HS 578T breast, 91.8%; in the experiment on NCI/ADR-RES ovarian, 105%.

On to `CN(CCCN(C)CCC1CCCCC1)CCC1CCCCC1`, for which the growth in the experiment with SR leukemia was -36.3% (active); with RPMI-8226 leukemia, 43.6%; in the experiment on OVCAR-8 ovarian it was 67.6%; in the experiment on OVCAR-5 ovarian, 56.4%; in the experiment with OVCAR-4 ovarian, 59.1%; in the experiment on SK-OV-3 ovarian, 58.9%. Moreover, the growth with IGROV1 ovarian was 66.6%; in the experiment on OVCAR-3 ovarian it was 73.9%; with HS 578T breast it was 51.2%; with NCI/ADR-RES ovarian, 62%.

On to `Cc1ccc(C(C)C)c(OCC(=O)O)c1`, for which the growth in the experiment with SR leukemia was 109%; with RPMI-8226 leukemia it was 107%; in the experiment with OVCAR-8 ovarian, 101%; in the experiment on OVCAR-5 ovarian it was 98.7%; in the experiment on OVCAR-4 ovarian, 112%; in the experiment with SK-OV-3 ovarian, 108%. Moreover, the growth in the experiment on IGROV1 ovarian was 109%; with OVCAR-3 ovarian it was 113%; with HS 578T breast, 101%; in the experiment on NCI/ADR-RES ovarian, 111%.

For `C/C=C/C1OCC(CC)C(CCC)O1` (stereo not given), the growth in the experiment with SR leukemia was 102%; in the experiment with RPMI-8226 leukemia, 94.5%; in the experiment on OVCAR-8 ovarian it was 103%; in the experiment with OVCAR-5 ovarian, 98.7%; in the experiment with OVCAR-4 ovarian, 110%; with SK-OV-3 ovarian, 108%. For the same molecule, the growth in the experiment on IGROV1 ovarian is 104%; in the experiment with OVCAR-3 ovarian, 106%; with HS 578T breast it was 107%; with NCI/ADR-RES ovarian, 108%.

On to `C=CCC(OC(C)=O)c1ccc(C(C)C)cc1` (stereo not given), for which the growth in the experiment with SR leukemia is 116%; with RPMI-8226 leukemia, 108%; in the experiment on OVCAR-8 ovarian, 105%; in the experiment on OVCAR-5 ovarian it was 109%; with OVCAR-4 ovarian it was 113%; in the experiment on SK-OV-3 ovarian, 115%. The growth was 123% in the experiment on IGROV1 ovarian, 162% in the experiment on OVCAR-3 ovarian, 109% with HS 578T breast and 107% in the experiment with NCI/ADR-RES ovarian.
